Screening results (PubChem BioAssay)
IP6K1 inhibitor: IP6K1 kinase inhibition | Q92551 | IP6K1 kinase, ADP-Glo luminescence, 2 h; hits give low values | activity change, % (series mostly up to about 58 µM) | hit rate 0.81% among 140,000 | AID 1645851; in the data active = activity change below about -25%; also: % is scaled to controls: 0 for no effect and ±100 for the full control effect
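ADP-Glo luminescence measures ADP made by human IP6K1 during a 2 h RT reaction with ATP/IP6 (mix at 1.3 mM/130 uM); top library doses 57.5 and 19.1 uM final.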
KDM5B inhibitor: inhibitors of human KDM5B histone demethylase. Q9UGL1. Potency, µM (highest dose often 57.7 µM), actives largely listed as inhibitors. KDM5B demethylase, FDH-coupled NADH fluorescence (FDH is formaldehyde dehydrogenase). hit rate 2.6% among 220,000; also: potency is read from the fitted curve at half-maximal effect; 0% is about no effect; nearly all actives have a fitted effect of over 70% in size
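KDM5BΔAP (200 nM final) in 50 mM HEPES pH 7.5, 0.01% Tween-20 was preincubated 10 min at RT with compound over a concentration range. Substrate mix (H3K4me3 12.5 µM, α-KG 25 µM, Fe²⁺, ascorbate, NAD⁺, FDH) was added, and NADH fluorescence change over 30 min gave dose-response curves.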
IP6K1 conf: confirmation of human IP6K1 inhibitors; shares compounds with IP6K1 inhibitor; recombinant IP6K1 kinase, ADP-Glo luminescence, 2 h; Potency, µM (series often up to 49 µM), for the others: at the highest dose activity change, negative = inhibition, actives largely listed as inhibitors; hit rate 13% among 1,200; AID 1645852; also: potency is read from the fitted curve at half-maximal effect; % is scaled to controls: 0 for no effect and ±100 for the full control effect; nearly all actives have a fitted effect of over 65% in size
The depositor's hits bear a star; i = inactive; ? = inconclusive; . = no result shown; [ ] = dose if it differs, or a comment. Shown are actives, neighbours in structure and some others; about 2.8% of the full set was active somewhere. Unless noted, calls follow the shape of the dose curve; as a rule, active = well fitted inhibition curve with a large enough effect; inconclusive = small, poorly fitted or top-dose-only effect; inactive = no such curve, though single readings can be large or run the other way.

SMILES	IP6K1 inhibitor	KDM5B inhibitor	IP6K1 conf
CC1(COc2ccc3[nH]ccc3c2)COc2ccc(C(=O)NCc3ccco3)cc2N1 (stereo not drawn)	-12	?	.
Cc1cc(Nc2nc(N[C@@H](C)c3ncc(F)cn3)ncc2Cl)n[nH]1	-1	.	1%
COc1ccc(CN2CCNc3cc(-c4ccccc4)ncc3C2)cc1O	-6	i	.
Cc1cccc(C(=O)n2nc(-c3cccnc3)nc2NCc2ccccc2)c1	-30*	i	?
OC1CC(c2cc(NCCCn3ccc4ccccc43)ncn2)C1 (stereo not drawn)	-34*	i	-3%
COc1cccc(-c2ccc(CN3CCCC3C(=O)NC3CCCC3)cc2)c1 (stereo not drawn)	-9	.	.
NC[C@H](O)c1ccc(O)c(O)c1	-70*	.	-19%
Cc1ccc(C(=O)N2CCN(c3cc(-c4cccs4)[nH]n3)CC2)s1	30	i	.
CC(C)(C)c1ccc(C(=O)Nc2ccc(NC(=O)c3ccc(C#N)cc3F)cc2)cc1	.	i	.
Cc1cc(N2CCOCC2)ccc1Nc1nc(NC2CCCCC2)c2[nH]cnc2n1	-47*	.	2.1µM*
O=C(c1ccccc1)n1nc(-c2ccco2)nc1NCc1ccccc1Cl	-31*	?	-22%
O=C(NC1CCCC1)C1CCN(Cc2ccccc2-c2ccccc2F)CC1	8	.	.
COc1ccc(-c2nc(C)nc3c2CN(C(=O)c2ccccc2OC)CC3)cc1	5	?	.
CCC[C@H]1CN(C(=O)c2ccccc2Cc2ccc(C)cc2)C[C@@H]1N	-26*	i	-6%
CCCCNc1oc(-c2ccc(COc3ccc(OC)cc3)o2)nc1C#N	-31*	?	-1%
O=C(O)CCCNc1cc(N2CCN(C3CCCCC3)CC2)c2noc3c2c1C(=O)c1ccccc1-3	-34*	?	?
COc1ccc(Cl)cc1NC(=O)CSCc1ccc(Br)cc1	.	i	.
C/C(=C\C(=O)C(C)C1CCC2C3=C(CCC21C)C1(C)CCC(=O)C(C)(C)C1(O)CC3)C(C)(C)O (stereo not drawn)	10	.	.
O=C(NC1CCCCCC1)C1c2ccccc2C(=O)N1Cc1ccccc1Cl (stereo not drawn)	7	?	.
Cc1ccc(S(=O)(=O)c2cnc(SCC(=O)Nc3ccc4c(c3)OCCO4)[nH]c2=O)cc1C	-25*	i	?
Cc1cc(Cl)ccc1Nc1nc(N2CCOCC2)nc2nccnc12	.	i	.
COc1ccc(C(=O)N[C@H]2C[C@@H](Cc3cc(-c4ccccc4)on3)C2(C)C)cc1	-8	i	.
Cc1cc(C)c(NC(=O)Cn2c(=O)n(-c3ccc(F)cc3)c(=O)c3c2cc(C)n3C)c(C)c1	0	i	.
O=C(NC1CCC1)C1CCN(C(=O)c2ccc(-c3cncnc3)cc2)CC1	-3	.	.
COc1ccc(N2C(=O)CSC23C(=O)N(C)c2ccccc23)cc1Cl (stereo not drawn)	-26*	?	-18%
SMILES	IP6K1 inhibitor	KDM5B inhibitor	IP6K1 conf
CC1=C(C(=O)Nc2ccc(C)cc2C)C(c2cccs2)n2nc(SCc3ccccc3Cl)nc2N1 (stereo not drawn)	-26*	i	23%
COc1ccc(C(=O)Nc2noc3ccccc23)cc1	-58*	i	7.3µM*
COc1ccc(S(=O)(=O)N2CCc3nc4cc(-c5ccccc5)[nH]n4c(=O)c3C2)cc1	0	?	.
COc1ccc(CNC(=O)c2c(C)noc2-c2ccc(OC)cc2)cc1	12	i	.
COc1cccc(-c2ncc3c(n2)OCCN(c2ccccc2)C3=O)c1	-27*	28µM*	?
Cn1nnnc1Sc1ncnc2scc(-c3ccc(C#N)cc3)c12	.	.	-5%
COc1ccc(Nc2nc(-c3c(C)noc3C)cc3cc(CN(C)C)oc23)cn1	25	?	.
Cc1ccc(-c2cccc(CN3CCCC3C(=O)NC(C)C)c2)cc1Cl (stereo not drawn)	4	.	.
O=C(Cn1ccn2nc(-c3ccc(F)cc3)c(CO)c2c1=O)NCc1ccccc1	5	?	.
O=C(NC1CC(c2cc(N3CCC(O)C3)ncn2)C1)c1ccoc1 (stereo not drawn)	12	i	.
CC(C(=O)NCc1ccccc1)n1ccc2cc(S(=O)(=O)N3CCCC3)ccc21 (stereo not drawn)	-27*	?	-16%
CCOc1ccccc1CN1C(=O)c2ccccc2C1C(=O)NC1CCCCCC1 (stereo not drawn)	-41*	i	-18%
COc1cccc(NC(=O)c2ccc3c(c2)NC(C)(COCCN(C)C)CO3)c1 (stereo not drawn)	-5	?	.
C(=N\Nc1nccc(-c2cccnc2)n1)/c1ccccc1	.	i	.
O=C(c1ccc(F)c(F)c1Nc1ccc(I)cc1F)N1CC(O)([C@H]2CCCCN2)C1	.	.	-3%
O=C(c1cc(F)ccc1Cl)N1CCN(C(=O)c2nnn3c2COC(c2ccccc2)C3)CC1 (stereo not drawn)	-5	i	.
COCCN(Cc1cccs1)S(=O)(=O)c1cc(-c2cc(C)no2)ccc1C	-33*	i	?
CCOc1ccccc1N1CC(c2nc3ccccc3n2CCOc2ccc(OC)cc2)CC1=O (stereo not drawn)	8	?	.
COc1ccc(CN2CCOC(c3cccnc3)C2)cc1Cn1cccn1 (stereo not drawn)	40	i	.
Cn1nnnc1Sc1ncnc2scc(-c3cc4ccccc4o3)c12	.	.	-5%
CN1CCN(C(=O)[C@H]2C[C@H](C(=O)O)CN(C(=O)c3ncccc3O)C2)CC1	27	?	.
O=C1C(N2CCN(Cc3ccc[nH]3)CC2)CCN1Cc1ccccn1 (stereo not drawn)	8	?	-6%
Cc1ccccc1C(=O)N1CCC(N2C(=O)CCC2C(=O)NC(C)C)CC1 (stereo not drawn)	15	.	.
O=C1N(C2CCOCC2)C[C@H]2CN(S(=O)(=O)c3ccccc3)CCN12	3	i	.
CCOc1cc(/C=C(/C#N)c2ccc(F)cc2)cc(Cl)c1OCc1ccccc1C#N	.	i	.
SMILES	IP6K1 inhibitor	KDM5B inhibitor	IP6K1 conf
COc1cccc(C(=O)NC2CCN(c3ccnc4ccnn34)CC2)c1	12	.	.
Cc1nn2c(c1-c1ccccc1C(C)C)N(C(=O)C1CCOCC1)CCC2	16	i	.
COc1ccc(CN2Cc3cc(NC(=O)c4ccc(F)cc4)ccc3OC(C)C2=O)c(OC)c1 (stereo not drawn)	-7	?	.
COC(=O)N(C)C1CCc2ccccc21 (stereo not drawn)	-2	i	.
CC(C)CNC(=O)c1csc2c1CCC(C)C2 (stereo not drawn)	.	i	.
O=C(Nc1ccccc1F)c1ccc(-c2ccccc2)s1	-30*	?	-12%
O=C(NCC1Cn2cccc2C(=O)N1Cc1ccccc1)c1ccncc1 (stereo not drawn)	-3	i	.
COc1ccc(Cn2c(C3CCN(C(=O)C4(c5ccccc5)CC4)CC3)n[nH]c2=O)cc1	-7	i	.
CCn1cc(CN2CCN(Cc3ccccc3)CC2)ccc1=O	4	?	.
O=C1C(N2CCN(S(=O)(=O)c3cccc(F)c3)CC2)CCN1Cc1cccnc1 (stereo not drawn)	14	i	.
O=C(NCc1ccc(Cl)cc1)c1cnc(N2CCOCC2)c2ccccc12	2	?	.
CC(C)Nc1nc(-c2ccc(Br)cc2)cs1	.	i	.
COc1cccc(N2CCN(C(=O)CCSCc3ccccc3F)CC2)c1	-29*	i	-13%
COc1cccc(-c2nc(CS(=O)(=O)CC(=O)NCc3cccnc3)c(C)o2)c1	.	i	.
O=C(c1cc(F)ccc1F)N1CCC(N2CC3CC(C2)[C@H]2CCCC(=O)N2C3)CC1 (stereo partly drawn)	4	i	.
O=C(Nc1cnc(N2CCC(N3CCCCC3)CC2)c(C(=O)O)c1)c1ccc(Br)cc1	-34*	?	?
CCN(CC)C(=O)c1sc2c(c1C)c(=O)n(-c1ccccc1)c(=O)n2Cc1c(C)cc(C)cc1C	1	i	.
